The list is not random: actives were taken first. Their share in the collection is about 4.7%.
TRHR agonist = TRH receptor (human) agonism; P34981; TRHR cells, calcium flux fluo-8, FDSS agonist mode; activation, % at 2 µM; 360,000 tested, 0.18% active
Target sequence (P34981 whole entry, looked up): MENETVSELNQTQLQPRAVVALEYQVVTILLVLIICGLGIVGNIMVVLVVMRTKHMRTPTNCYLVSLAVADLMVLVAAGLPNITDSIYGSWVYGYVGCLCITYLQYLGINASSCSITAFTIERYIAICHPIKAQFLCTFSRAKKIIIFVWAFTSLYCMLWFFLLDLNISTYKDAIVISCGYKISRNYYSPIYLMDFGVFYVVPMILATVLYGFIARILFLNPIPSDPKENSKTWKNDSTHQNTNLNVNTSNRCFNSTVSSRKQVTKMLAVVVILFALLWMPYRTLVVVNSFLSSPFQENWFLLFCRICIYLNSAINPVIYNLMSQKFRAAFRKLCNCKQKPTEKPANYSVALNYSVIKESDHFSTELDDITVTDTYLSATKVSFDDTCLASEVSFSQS
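TRHR-expressing cells, plated overnight in medium with 10% serum, were loaded with fluo-8 calcium dye at room temperature. After a 10 s baseline, library compound was pin-added and calcium release was recorded kinetically (ex 480/em 530) as agonist response.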
TRHR enhancer = allosteric enhancers of human TRH receptor; TRHR cells, fluo-8 calcium fluorescence, EC20 TRH enhancement; enhancement, % at 2 µM; 360,000 tested, 0.66% active; P34981; in the data active means enhancement above about 30%
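TRHR-expressing cells loaded with fluo-8 calcium dye were read kinetically (ex 480/em 530) during compound addition, then stimulated with an EC20 of TRH (10 nM final). Enhancement of the Gq-mediated intracellular calcium response was scored.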
D1 ag = agonists of human D1 dopamine receptor; P21728; HEK293 T-REx D1 cells, calcium flux, agonist mode; activation, % at 2 µM; 360,000 tested, 1% active
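Tetracycline-induced HEK293 TREx D1 cells, force-coupled to calcium signalling, were dye-loaded with a no-wash calcium kit. Compound was pin-added after a 10 s baseline. Fluorescence was read kinetically at 1 cycle/s for 180 s, with calcium rises flagged as agonism.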
D1 PAM = human D1 dopamine receptor positive modulation | HEK293 TREx D1 cells, calcium flux, dopamine EC20 potentiation | potentiation, % at 10 µM | P21728 | 360,000 tested, 0.036% active; in the data active means potentiation above about 30%
D1 antagonist = human D1 dopamine receptor antagonism | P21728 | HEK293 TREx D1 cells, calcium flux, dopamine EC80; stronger effect = lower value | activity change, negative = inhibition, % at 10 µM | 360,000 tested, 3.2% active; in the data active means activity change below about -30%
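Cells carrying a force-coupled, tetracycline-inducible human D1 receptor report calcium flux. Each well gets a 10 s baseline, compound with 180 s monitoring, then an EC80 dopamine stimulus with a second 180 s kinetic read.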
Each line names hits and unclear results; the compound was inactive in the other large screens. Unless noted, no stated cut-off is given here; in the data, active means activation above about 30%; inactive means the rest.

CCOc1ccccc1N(CC)C(=O)c1cc2c(=O)n(CC)c3ccccc3c2s1	TRHR enhancer 50.0
O=C(N/N=C/c1ccc(Br)s1)c1ccco1	none
COc1ccccc1NC(=O)C1(C)Cc2ccccc2C(=O)O1 (stereo not drawn)	none
CCc1ccccc1-n1nnnc1SCC(=O)Nc1ccc(N2CCN(C)CC2)cc1	D1 antagonist -60
CCCc1cc(=O)oc2cc(C)c3c(-c4ccccc4)coc3c12	TRHR enhancer 49
Cn1cc(S(=O)(=O)c2ccc(Cl)cc2)c(=O)c2cc(F)c(N3CCCCCC3)cc21	TRHR enhancer 34.7
CCOc1ccc(C(=O)Nc2ccc3nc(SCC(=O)N4CCOCC4)sc3c2)cc1	none
CCC(=O)Nc1ccc(C)cc1-c1nc2ccccc2n(CC(=O)c2ccc(C)cc2)c1=O	none
Cn1cnc([N+](=O)[O-])c1Sc1ccc(C(C)(C)C)cc1	D1 ag 35
COc1cccc(N(Cc2nnc3n2CCCCC3)C(=O)Nc2cccc(Cl)c2)c1	none
O=[S+]([O-])(c1ccc2c(c1)OCCO2)N1CCN([S+](=O)([O-])c2ccccc2Br)CC1	none
CCC(C)n1c(=N)c(C(=O)NC2CCCCC2)cc2c(=O)n3ccccc3nc21 (stereo not drawn)	none
COc1cc(NC(=O)CC(C)S(=O)(=O)c2cc3c4c(c2)CCN4C(=O)CC3)cc(OC)c1 (stereo not drawn)	none
Cc1[nH]n(-c2ccc([N+](=O)[O-])cc2)c(=O)c1C=NCCc1c[nH]c2ccccc12	D1 antagonist -36
CCN(CC(=O)Nc1ccc(NC(C)=O)cc1)C(=O)CCCN1C(=O)c2ccccc2C1=O	none
O=C(C1CCC(=O)N1Cc1ccccc1Cl)N1CCN(c2ccc(F)cc2)CC1 (stereo not drawn)	D1 antagonist -48.2
Cn1nnnc1SCCCNCc1cc(Br)ccc1OCc1ccccc1F	none
COc1cccc(-n2c(=O)c3c(C)c(C)sc3n(CC(=O)NCCc3ccc(OC)c(OC)c3)c2=O)c1	none
Brc1ccccc1OCCCN1CCCC1	D1 antagonist -45
CCOC(=O)c1ccc(NC(=O)C2CCN(C(=O)N3CC(C)Oc4ccc(C)cc43)CC2)cc1 (stereo not drawn)	none
COc1ccccc1C(=O)Nc1ccc(OCC(=O)N2CC(C)CC(C)C2)cc1 (stereo not drawn)	none
Cc1oc(-c2ccc(C(=O)NCc3ccc(Cl)cc3)cc2)nc1CS(=O)(=O)c1ccccc1	none
CCOC(=O)c1c(C)oc2nc(C)nc(N3CCN(c4cccc(C)c4C)CC3)c12	none
O=C(CNC(=O)c1ccccc1)OC(CCc1ccccc1)C(=O)Nc1cc(C(F)(F)F)ccc1Cl (stereo not drawn)	D1 antagonist -37
CC(C)N(Cc1ccccc1)C(=O)C1CCCN(c2ncnc3onc(-c4ccc(F)cc4)c23)C1 (stereo not drawn)	none
Cc1ccc(S(=O)(=O)c2cn(C)c3cc(N4CCCCC4)c(F)cc3c2=O)cc1	none
C/C(=N\Nc1nccnc1Cl)c1ccc(Br)cc1	none
CN1c2ccc(Cl)cc2-c2nc(SCC(=O)NCc3ccc(F)cc3)ncc2S1(=O)=O	none
CC(Sc1nc2ccccc2n1C)C(=O)Nc1ccc(N2CCOCC2)cc1 (stereo not drawn)	none
Fc1ccc(-n2cc(-c3ccccc3)c3c(=S)nc[nH]c32)cc1	D1 antagonist -41
CCOC(=O)c1c(C)[nH]c(C)c1S(=O)(=O)N1CCCC(C(=O)NCc2ccc(N(C)C)cc2)C1 (stereo not drawn)	D1 antagonist -31
CC(=O)c1c(C)oc2c(Cl)cc(NS(=O)(=O)c3cc(C)c(C)cc3C)cc12	none
CNc1nc(NCc2ccccc2)c2ccccc2n1	D1 ag 34, D1 antagonist -37
CCN(CC)C(=O)CSc1nnc(-c2cccs2)n1Cc1ccco1	D1 antagonist -31.8
Cc1cc(C)c(S(=O)(=O)NCC(c2ccc(N(C)C)cc2)N2CCc3ccccc32)c(C)c1 (stereo not drawn)	none
Cc1nn2c(C)c(C(=O)NCc3cccc(Br)c3)cnc2c1-c1ccccc1	none
COc1ccc(S(=O)(=O)CCC(=O)N2CCN(c3ccc(C(C)=O)cc3)CC2)cc1	D1 antagonist -39
CCOc1ccc(-c2nn(-c3ccccc3)cc2C2NC(=O)NC(C)=C2C(=O)OC(C)C)cc1C (stereo not drawn)	D1 antagonist -36
O=Cc1ccc(Oc2ccc(F)cc2)nc1	none
COc1ccc(-c2nc(SCC(=O)NC(C)CCc3ccccc3)n[nH]2)cc1 (stereo not drawn)	D1 antagonist -33
Cc1ccc(-c2noc(CNC(=O)COc3cc(C)c(Br)c(C)c3)n2)cc1	none
CCC(CC)NC(=O)CSc1ccc(S(=O)(=O)N2CCCCC2)cn1	none
Fc1ccc(CNc2nc(-c3ccco3)cc(C(F)(F)F)n2)cc1	TRHR enhancer 38
Cc1cccc(N2CCN(C(=O)CCN3C(=O)C4C5C=CC(C5)C4C3=O)CC2C)c1 (stereo not drawn)	none
NC(=O)N/N=C/c1coc2ccc3ccccc3c2c1=O	D1 antagonist -71
CCOC(=O)c1cnc(NCc2ccccc2OC)c2ccccc12	none
COC1=CC(=Cc2c(N)n3nc(CC(=O)N4CCCCC4)sc3nc2=O)C=C(OC)C1=O	TRHR agonist 138, D1 ag 62
Cc1cc(C)cc(NC(=O)Cn2c(=O)n(C(C)C)c(=O)c3oc4ccccc4c32)c1	none
COCCN1C(=O)/C(=C/c2ccc(OCc3ccc(C(=O)O)cc3)c(OC)c2)SC1=Nc1ccccc1	D1 antagonist -37
Cc1cc2c(C)nc(-c3ccccc3)nc2o1	D1 antagonist -50
CC(C(=O)Nc1ccc2c(c1)OCCO2)c1ccc([N+](=O)[O-])cc1 (stereo not drawn)	D1 ag 101, D1 antagonist -51
COC(=O)c1ccc(NC(=O)c2cccc(OC)c2)cc1	D1 antagonist -52.0
COc1ccc(C(=O)NCCS(=O)(=O)NCc2cccnc2)cc1	TRHR enhancer 33
CCOc1cc(/C=C/C(=O)c2ccc(OC)c(CN3CCOCC3)c2)cc(Br)c1O	TRHR agonist 40, D1 ag 41
CN(C)CCCNS(=O)(=O)c1ccc(N2CCC(c3ccc(Cl)cc3)=N2)cc1	D1 ag 42.3
O=C(CNC(=O)C1CCCCC1)Nc1ccccc1Cl	D1 antagonist -93
Cc1ccc(CCNC(=O)C2CC(c3ccc(C(F)(F)F)cc3)=NO2)cc1 (stereo not drawn)	none
CCCN(CCC)S(=O)(=O)c1ccc(NC(=O)c2cc(C(=O)OC)cc([N+](=O)[O-])c2)cc1	D1 antagonist -38
CSc1cccc(NC(=O)C2CCCN(S(=O)(=O)c3ccc4c(c3)CCCN4C(C)=O)C2)c1 (stereo not drawn)	D1 antagonist -32.3
c1coc(CNC2CCCCCCC2)c1	D1 antagonist -48
Cc1ccc(CN(C)C(=O)COC(=O)CSc2ccc([N+](=O)[O-])cc2)cc1	none
O=C(OC1CCOC1=O)c1cc(-c2ccc(Br)cc2)nc2ccccc12 (stereo not drawn)	none
COc1cccc(N2CCN(C3C(=O)c4ccccc4N3C(C)=O)CC2)c1 (stereo not drawn)	none
CCn1c(=O)c2cc(C(=O)NC3CCC(C)CC3)sc2c2ccccc21 (stereo not drawn)	none
CCCNC(=S)NC1CC2CCC(C1)N2Cc1ccccc1 (stereo not drawn)	none
